# Unmarked numbers belong to inactive results.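 How the source made its calls: active = MAPPIT score above the 99th percentile of random reference set scores in the same batch; inactive = at or below it.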
# B1: brat (protein)
# chain: MASSPTPSLDSMRGGANSIESYEHAGYLSDSPLTLSGSSPPASDSAICSDEYTGGSSVKSRSEVTVINGHHPISASVSSSSSASSSSCSSSSSSSSSSSSSSSSTSGLSGCGSTSSSVISANNVASSNGPGVIGSNLQSSNNGGNSGISSLVVGAGKGSNSSSNSSSSNTSANGSPPRCTACKSKCSDAVAKCFECQSYLCANCVTAHEFMHCFNGHNVCLIKGFEASTTGTPLSVGSPSNNPASNEFKYASSLTMMLQQQQQLDSQQQQQQQQLLPAQPMSQLSKIVLAAAAQANSQEQQREDSIYGSLHPQQQQQQQQQQQRQLFCPRHKQELLKFSCRTCCILVCKECIVLEHSTGLHELENVQSPGMTTSTGSTANESALQTLLADMRGKIGEIVGIAGNSDQNLTKVKLQYQKAHNELNETHQFFASMLDERKTELLKELETLYTAKVNSNNSWQQRSRDLIDKGLATCEAVERSPAPPSSLLTEALLLRKSLEQQLQTGIQEMQLPFEIEFMSNYQSIQAGVRNTFGYIRANSSDGGPTGMSLTSNGHGKQPPIARPTQSASNSSASSAGSGHHGHHQQSHHHGHHNHHQTAHHQQLQAQSSLHGLGLGLSGASLLDSSSSAGGAVGAFSNGGLLLGGRDRNALAVEQHFGELMPKRGGGGYTGSNGSATSAVAHYNPYEKWSNGGSDNLFSSVTSGVSGSSAVADAFASLSAVGGSVVSGAGAGGSTVSSESLLDLTNKLLSATIYPPKSQIKRQKMIYHCKFGEFGVMEGQFTEPSGVAVNAQNDIIVADTNNHRIQIFDKEGRFKFQFGECGKRDSQLLYPNRVAVVRNSGDIIVTERSPTHQIQIYNQYGQFVRKFGATILQHPRGVTVDNKGRIIVVECKVMRVIIFDQNGNVLHKFGCSKHLEFPNGVVVNDKQEIFISDNRAHCVKVFNYEGQYLRQIGGEGITNYPIGVGINSNGEILIADNHNNFNLTIFTQDGQLISALESKVKHAQCFDVALMDDGSVVLASKDYRLYIYRYVQLAPVGM
# B2: lobo (protein)
# chain: MPKVLFQKYKKVVSNIDPSRYSAKFKEIDEQRRSQGSESDFADEMEGEFEAEMEEMGSSEFSLSEGEPSLNIGKIDLSFPETVEEFENSPQCYPPSYYTLSPKERLLLLYAENFRKQLVLSYPKRRAMVLALPNECKVQKFVCTTIRPTAFIYTQLISSVEEIAKFVADFIQYEPLQDPINLPNRLISPETLLRKRKGNSYEMATLLVSMLIGAGHPALVVSGVAREETILNDQLAVPYPYPIVEVEVEEVKPKVEKPGQKYKLRGLPDLKSHLEEDMAEVHRQKEAEEKRIQDEIIRKQMEDLELLAVDRYHYRRSHAWVVIINNAPWSVKPKTTYTDVNGDVVEAPPTAIFIEPSTGFICETGCKQYILVDSIWNEYNYYVCKQKHQRVSELRWDLRDTKDWEHMLPGEPPEMRIYKMASDENVADEERDISEEKHLDCIGSWVERLHIGLADFEQRFPSSEKKIQYKGAIHERFSPYSQRDGKVMQLTIFNNDECTIPKVRYEYYENRSDLMRHVKYTYATDQFEEIFNKGRNDSLKSIEYFSDPSQQRKVHFFSASRIDSLELMVVEPGSLILHYKDRSDKCWYKEFEFTPAGNVLKKVTEKFLKASANDVCSNDIATRTFLFQQNKIVLKFHYTFGALTATVVEFTKPPRPDYGKELIYDEKLTKIYKANPLDPTRTNLELYRLLCEQLQYEDHLRKNFEKIFEDINNVFDLRKSEKAEPKLKFSIFDPLRNGAARAIRMRQFEEEEELKKEIASKPADFLAPYLVPYKHQEELTPEQSQNAYNACLNDLKSRFVSLLNNLQRHYEDLTSESKSLNRFLNKFENQFNNYDYKRLVQQSKDLELNKRMVQQRLTLTHEESQKKYEVVKNSLLKDPRLNFKKDDLARRASETSK
# B3: Cp190 (protein)
# chain: MGEVKSVKVDNWGVFFLQKLQNFFNKTDYCDLTLQFRDNSQLKVHRLVLSACTDYFNVLEQTCEIVDDALIMPNEFQADVVVPIVNFMYTGTLEFELKMYGKLLRTAKEMNMTVLLKLLEAHRRTMENVNRQQRPPSPKGIRRRTVGQPSSGLPQQRVLGPSPQSRNVATPIAQRANTQRGSTGNTMSRTSGGSNRSPYGDSSNVKQEPTSPFEQLRKGYNNNKRPAQTSLLSPPSKKPSLEEVKEFAEQQRMRKQIAAEYGDNDPEYDGGMLYDDVHAGDDDDDDMPPQPSTSKQQSPQGTQTQLEHGSTTIILKQDSPSQTPTIIVKDSSNAKLNHTKIIAEVLRQYPHIVKGHKNIKLKIMPNTPAAPTEKSAPATVKPPANQSSATTSPHKKLHVSFKADKSTPLITAQQKAASSQQKSGTSQTTGNQGTGANPPANTAAAQKRRIDSKTMHALIAQGAENTTGPWLCLRCGVNGRPISIPSYRGFRRHLINTHKETIDPALCEHCGWRSVNNRELHFHMYMEHQTKSLLYTFAECALCNQSYRTKGELEAHINEVHTDDNKQQCIYCNKVFEQELQLYRHMKSYHKEQALEDGIIDETDEEFLGSQDEEEEAEGDEEQEPEQTGKVRILSDISLPATSAITVQQAQQEQLQEEDVEQVQQEVKFVGADGNEVELTDEQRKEILSQLNQQQAGATAGGVVMVLSEPEAEHVKQETDEKSLAGTEEEYDDSQIYSELGAADSVESAKKNIADESKESIDNLEWAENLIAESEEQSNKEPKSDKPRDDISEKLKELTGDWTEDENDDDVDDKPATAELASELANKDPEPTVHEEEDDIDLALQSLHKGPEEATEEKASEESVTSADDAVDAVPNINSQPEKMDVDSEAADEKASKAEVQIKKEAELENDQEEFIKEDSPIPHSDSVAELREAVTASEGEDDVHLEADNIRKELLDELIAEAEKPDQEKDIVQSEENATTEALDRSVTDEDDLVPPTQVSTEQMEIDEPAAEKAAENNEDTRTADEKEAVEDKPNQTQDVTTAEKPTLESAKAGDEATSGEAASVDKVKSLISEWGDDDEDEDENGVSAAAKEEL
# B4: mei-P22 (protein)
# chain: MDRTTVVPSPASTYCSFMGGSQHSPLRRSQRLIDKENRDLQKIPPKSLSPQLFGNTEDDYSELLLQQGKVVHLKPAAKLVPVRSSDNLVHLGSRDKVVPLKTSNRIVHLKPPYKIIHLKSLDEVEKTVKKKNNIQKEVHQRNSQRRSIQCTPKKRGRKPKQPAKKLQSRISTDQLGSTPSPSKLPAKYPAHFVHQLPPAEDSSCATRRRSLSAPAMQLSDLSLTPDEIQTPERRGEIVNKSPSDLDSDVSLNFSLSDSIGEIFGTKDISSILTMQRPRQYILLEEHLPTLATMLNVDLERLRCVLDITQGLSHEQILRFPIKHEEDELEVP
# B5: JIL-1 (protein)
# chain: MSRLQKQNYEILSGTSTSRLKNHQHPRESESLAYEEPDQMVRNHLNGQLVANGNGKTRKNSNSETMTNGKKSKLNTEGSGSGSGKTLNYNNNNNNNNSISATNGQYTNSSSKTTSASARDYTYRETISPPTPPSPPTTNVADIVCISDAESEDGRDPEREYYDQDMEEDEPNGIEIDESSSSLSKAKSNNAAAAAAAAAAAAAAAASKASSSTTPSYAMPTSNSTPLDLDNEAHQRDLEAVTDLKYYVKLYSDEAVSLNDFKIIRVLGTGAYGRVFLVRKLTRHDAGKLYAMKVLNKITVVQKRKTAEHTKTERVVLEAIQRNPFLVSLHYAFQSSSKLYLVLDFANGGELFTHLYHSENFEESRVRVYIAEVVLALEQLHQLGIIYRDIKLENILLDGEGHIVLSDFGLSKILTAENEYRAHSFCGTLEYMAPEIIRTGPPGHDSAVDWWSVGVLTFELLTGASPFATSDGQVQQSEISRRIQKEQPMIPSSFSANARDFVLKMLEKNPKRRLGGNHRDASEIKEHPFFNGINWQELRTKRRKAPYKPTLTAEDDVQNFSNEFTDQVPEDPECDAPPSRIRLFRGYTYVAPEHLEQMRRDNHCEIQYFNTGLQNIPCRPDDLELGTRTSNGAYGTCHFVVDSSTDLVFLAKIIPLSKFRPSEVDALISCALDTTNHKNIVSYHGTFREKCETWIVMEYLSGPELTASIRMDEDSCREIFLQLVMAVRHIHSKHFIHGDLKPENIMFENREDRTVKLIDFGSACYNNRFKSWKDKPRYTLDYAPPEMLADANLVTYSPAVDIYGLGATLYTMLVGHRPYRQNEDDVDHSAAAHHELRKRMRRGTFNQRSMRWESASPAFRHLVSWCLQRDPADRPTLSDILDSEWLQYGSNDPDVDIILPQQMVVDLSEDTMEQPTGGMFDDQQQLEFMHDKSAEDEGITLVSEPMDTTVATHESRRNAAAFSSVVAPTTDDEIVHERFDPAFEVQADFYGFDENAPPLPLPEEYYSELPLPEEDRQYIPPPPALIPVEPETTFRRPRTRQQRRTESQLVQPVSVATYEDSKASLRVLMQQLPPPGDNVVARIPKRTHRVVRTLPPTFGTTKREENFYGFSKTAISWRKTRASWRHFCLLINGVQQVLKVRFKKARRVYCLPHIKEEKLDHAYEKPLTFPRPKAQLKRTKREPKVPRPPTRVQPERARAMRQLYQFQ
# B6: cN-IIIB (protein)
# chain: MGFDEKREPTGGRLRLQDIPALTQDHCRMRDPAEVERIINEFVIGGPERMQIVSDFDYTITKQRTEDGGAVPSSFGIFNACQSLPENFKAETDKLYHKYRPIEIDPHMPIAEKVQYMIEWWTKSGELTSGFPFDQSEIDQIASKYTHALRDRTHEFFADLQRLGIPTLVFSAGLGNSVVSVLRQANVLHPNVKVVSNFLQFRDGLLDGFQQPMIHTFNKNETVLNETSEYYDLVHTRDHIIVMGDSIGDADMASGVPASSHIMKIGFLFDHVEANMKKYMDTFDIVLVDDQTMDVPRTLLSLIEKQHKLNLEAPKQSSL
# B7: vilya (protein)
# chain: MAKSQAGQTVEPEASKLWIHCNSCCALFCDKKHTFFLLACHHVFCERCVKVSAGRTPSDAPIFECSTCRRSVRGRQLTNSMPNHFKQLFHPEPFTIGNDFVETFQRGNHRHFDKYKERKELEMDKLFKDIEVAKSVCQKRFLEAQMLRVERKKLMQRSRYIKAEVANRKAEMHRMAQAYRSRSLTSQSSSSAQRSARGRPRGRGTATQSSSRRRSTESAKRQQITSFIHPPNNSFDL
# B8: CG6153 (protein)
# chain: MPHGHSHDHGGCSHEASDVDHALEMGIEYSLYTKIDLDNVECLNEETDGQGKSVFKPYEKRQDLSKYVESDADEELLFNIPFTGNIKLKGIIISGANDDSHPNMVKIFKNRPRMTFDDARAKPDQEFQLTRDARGEIEYSPKVVTFSSVHHLSLYFPSNFGEDITRIYYIGLRGEFTEAHYHGVTICNYESRANAADHKEKAFDGVGRAIQ
# Legend:
# Test in all cases: MAPPIT interaction score (arbitrary units); higher = stronger binary interaction signal, active = hit call of the paper
# mira = conditions: MAPPIT configuration: N-C; pair source set: Lit-BM-16
# nos = conditions: pair source set: Lit-BM-16
# msd5 = conditions: MAPPIT configuration: N-N; pair source set: Curagen_low_conf
# mod(mdg4) = conditions: pair source set: Lit-BM-16
# su(Hw) = conditions: MAPPIT configuration: N-C; pair source set: Lit-BM-16
# mei-P22 = conditions: MAPPIT configuration: N-N; pair source set: screen_2
# msl-2 = conditions: pair source set: Lit-BM-16
# mal = conditions: MAPPIT configuration: N-N; pair source set: Lit-BS-16
# otp = conditions: MAPPIT configuration: N-N; pair source set: screen_2
# mwh = conditions: MAPPIT configuration: N-N; pair source set: Curagen_high_conf
# mnb = conditions: MAPPIT configuration: N-N; pair source set: Finley_Y2H
# 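Further: HEK293T cells with Epo stimulation, STAT-responsive firefly luciferase reporter, fold induction versus unstimulated cells divided by the larger fold induction of two negative controls lacking either bait or prey.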
binder,measurement,setting,value
B1,MAPPIT interaction score,mira,1.62
same,MAPPIT interaction score,nos; MAPPIT configuration: N-C,0.0947
same,MAPPIT interaction score,nos; MAPPIT configuration: N-N,0.243
B2,MAPPIT interaction score,msd5,2.32
B3,MAPPIT interaction score,mod(mdg4); MAPPIT configuration: N-C,2.63
same,MAPPIT interaction score,mod(mdg4); MAPPIT configuration: N-N,-0.119
same,MAPPIT interaction score,su(Hw),-0.381
B4,MAPPIT interaction score,mei-P22,4.86 (active)
B5,MAPPIT interaction score,msl-2; MAPPIT configuration: N-C,0.534
same,MAPPIT interaction score,msl-2; MAPPIT configuration: N-N,0.0488
B6,MAPPIT interaction score,mal,1.36
same,MAPPIT interaction score,otp,-0.311
B7,MAPPIT interaction score,mwh,0.602
B8,MAPPIT interaction score,mnb,1.74

# — the supplement of paper PMC10105736
